Tests used:
Test in all cases: DAPPL (digital affinity profiling via proximity ligation, sequencing); 10 mM Tris-HCl pH 7.5, 50 mM NaCl, 1 mM DTT, 4% glycerol, room temperature, 30 min; GST-TFs on glutathione beads, 16-mer random dsDNA library, 0.1% formaldehyde crosslink after washing; high values mean tight binding
FLI1 = target: T1, FLI1 (Homo sapiens, UniProt Q01543 1-452); settings: protein: recombinant; tags: N-terminal GST; dsDNA, one strand shown
T1 sequence: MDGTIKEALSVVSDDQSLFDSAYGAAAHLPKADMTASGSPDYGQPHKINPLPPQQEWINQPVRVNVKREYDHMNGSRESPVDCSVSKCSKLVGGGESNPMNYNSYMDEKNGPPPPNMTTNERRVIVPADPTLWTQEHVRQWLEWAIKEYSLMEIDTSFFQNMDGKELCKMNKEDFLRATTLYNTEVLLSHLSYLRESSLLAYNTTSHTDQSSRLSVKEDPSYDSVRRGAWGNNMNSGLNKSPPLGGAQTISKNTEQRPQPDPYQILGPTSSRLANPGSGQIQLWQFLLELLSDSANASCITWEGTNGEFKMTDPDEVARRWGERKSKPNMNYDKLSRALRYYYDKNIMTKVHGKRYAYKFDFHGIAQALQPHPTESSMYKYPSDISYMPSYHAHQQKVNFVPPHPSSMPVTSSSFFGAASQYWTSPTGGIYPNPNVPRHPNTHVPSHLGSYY
In short: (§1)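 Human transcription factors fused to GST were expressed in yeast, captured on glutathione beads, given DNA barcodes and pooled with a GST-only negative control. Pools were incubated with 200 nmole of a 16-mer random double-stranded DNA library in Tris/NaCl/DTT/glycerol buffer at room temperature for 30 min. They were then washed, crosslinked with 0.1% formaldehyde, proximity-ligated (BsaI/T4 ligase, 1 h, 37 °C), PCR-amplified and sequenced on an Illumina NextSeq500. Binding signal is each 6-mer's read frequency for a factor divided by its frequency for the GST control.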

ELK1 = target: T2, ELK1 (Homo sapiens, UniProt P19419 1-428); settings: protein: recombinant; tags: N-terminal GST; dsDNA, one strand shown
T2 sequence: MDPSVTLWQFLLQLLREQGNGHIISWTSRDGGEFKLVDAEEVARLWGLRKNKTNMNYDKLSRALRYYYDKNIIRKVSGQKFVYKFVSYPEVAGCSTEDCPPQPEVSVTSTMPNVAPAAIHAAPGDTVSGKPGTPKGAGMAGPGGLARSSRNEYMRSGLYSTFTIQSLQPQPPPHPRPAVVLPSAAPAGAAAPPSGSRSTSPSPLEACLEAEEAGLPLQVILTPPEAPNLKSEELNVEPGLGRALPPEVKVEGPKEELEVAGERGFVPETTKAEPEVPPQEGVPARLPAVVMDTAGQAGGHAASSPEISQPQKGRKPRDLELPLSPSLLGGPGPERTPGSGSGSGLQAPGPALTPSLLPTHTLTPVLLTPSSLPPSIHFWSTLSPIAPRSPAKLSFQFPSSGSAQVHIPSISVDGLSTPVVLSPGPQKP
In short: as §1

GABPA = target: T3, GABPA (Homo sapiens, UniProt Q06546 1-454); settings: protein: recombinant; tags: N-terminal GST; dsDNA, one strand shown
T3 sequence: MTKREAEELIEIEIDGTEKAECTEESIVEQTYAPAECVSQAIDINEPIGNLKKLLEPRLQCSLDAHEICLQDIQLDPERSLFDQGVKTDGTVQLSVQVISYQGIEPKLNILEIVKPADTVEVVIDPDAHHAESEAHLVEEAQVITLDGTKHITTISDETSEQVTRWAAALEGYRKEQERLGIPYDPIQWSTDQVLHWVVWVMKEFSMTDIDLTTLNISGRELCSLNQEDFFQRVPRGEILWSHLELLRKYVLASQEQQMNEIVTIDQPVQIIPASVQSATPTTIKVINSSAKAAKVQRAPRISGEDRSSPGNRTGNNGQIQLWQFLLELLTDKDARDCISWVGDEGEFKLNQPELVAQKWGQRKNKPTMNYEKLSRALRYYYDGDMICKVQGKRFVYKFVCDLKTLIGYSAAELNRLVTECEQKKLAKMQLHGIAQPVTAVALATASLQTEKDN
In short: as §1

ERG = target: T4, ERG (Homo sapiens, UniProt P11308 1-479); settings: protein: recombinant; tags: N-terminal GST; dsDNA, one strand shown
T4 sequence: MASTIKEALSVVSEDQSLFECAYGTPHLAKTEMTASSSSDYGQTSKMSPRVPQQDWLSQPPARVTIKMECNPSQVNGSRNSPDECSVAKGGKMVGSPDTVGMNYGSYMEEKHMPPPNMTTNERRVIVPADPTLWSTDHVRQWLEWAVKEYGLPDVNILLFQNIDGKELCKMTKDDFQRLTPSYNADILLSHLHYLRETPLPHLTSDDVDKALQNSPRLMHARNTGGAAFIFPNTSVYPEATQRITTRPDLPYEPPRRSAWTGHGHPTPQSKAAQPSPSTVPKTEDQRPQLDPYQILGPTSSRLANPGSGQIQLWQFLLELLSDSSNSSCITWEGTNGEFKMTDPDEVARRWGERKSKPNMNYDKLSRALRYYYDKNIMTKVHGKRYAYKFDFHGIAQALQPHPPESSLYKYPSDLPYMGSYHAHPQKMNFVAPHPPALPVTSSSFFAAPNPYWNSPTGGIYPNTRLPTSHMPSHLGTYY
In short: as §1

ELF1 = ELF1 (Homo sapiens, UniProt P32519 1-619); settings: protein: recombinant; tags: N-terminal GST; dsDNA, one strand shown
ELF1, sequence (P32519 whole entry): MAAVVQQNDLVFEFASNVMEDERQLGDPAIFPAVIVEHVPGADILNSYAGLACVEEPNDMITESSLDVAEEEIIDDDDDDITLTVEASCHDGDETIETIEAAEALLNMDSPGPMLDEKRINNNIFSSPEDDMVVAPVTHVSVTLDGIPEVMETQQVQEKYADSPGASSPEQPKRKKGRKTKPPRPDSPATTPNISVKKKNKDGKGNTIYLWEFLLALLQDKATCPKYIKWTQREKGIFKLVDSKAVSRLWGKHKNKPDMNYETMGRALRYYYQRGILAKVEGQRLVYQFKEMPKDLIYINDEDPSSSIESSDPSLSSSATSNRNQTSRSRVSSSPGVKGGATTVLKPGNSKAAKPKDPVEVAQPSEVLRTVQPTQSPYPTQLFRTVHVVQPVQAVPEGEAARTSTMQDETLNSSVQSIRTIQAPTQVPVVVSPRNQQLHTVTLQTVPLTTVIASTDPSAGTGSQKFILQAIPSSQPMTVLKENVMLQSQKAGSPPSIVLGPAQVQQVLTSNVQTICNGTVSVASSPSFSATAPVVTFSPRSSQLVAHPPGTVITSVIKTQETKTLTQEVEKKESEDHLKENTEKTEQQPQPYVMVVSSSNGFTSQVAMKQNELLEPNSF
In short: as §1

EHF = target: T5, EHF (Homo sapiens, UniProt Q9NZC4 1-300); settings: protein: recombinant; tags: N-terminal GST; dsDNA, one strand shown
T5 sequence: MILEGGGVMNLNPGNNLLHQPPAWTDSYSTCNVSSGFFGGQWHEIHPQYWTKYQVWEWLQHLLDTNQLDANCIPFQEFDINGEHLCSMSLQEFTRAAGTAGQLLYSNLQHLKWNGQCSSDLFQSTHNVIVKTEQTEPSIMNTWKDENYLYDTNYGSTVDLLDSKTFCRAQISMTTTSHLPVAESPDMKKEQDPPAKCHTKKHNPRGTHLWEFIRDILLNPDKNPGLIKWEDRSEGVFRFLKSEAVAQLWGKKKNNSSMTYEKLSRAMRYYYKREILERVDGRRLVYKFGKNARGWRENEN
In short: as §1

SPI1 = SPI1 (Homo sapiens, UniProt P17947 1-270); settings: protein: recombinant; tags: N-terminal GST; dsDNA, one strand shown
In short: as §1

SPIB = SPIB (Homo sapiens, UniProt Q01892 1-262); settings: protein: recombinant; tags: N-terminal GST; dsDNA, one strand shown
SPIB, sequence (Q01892 whole entry): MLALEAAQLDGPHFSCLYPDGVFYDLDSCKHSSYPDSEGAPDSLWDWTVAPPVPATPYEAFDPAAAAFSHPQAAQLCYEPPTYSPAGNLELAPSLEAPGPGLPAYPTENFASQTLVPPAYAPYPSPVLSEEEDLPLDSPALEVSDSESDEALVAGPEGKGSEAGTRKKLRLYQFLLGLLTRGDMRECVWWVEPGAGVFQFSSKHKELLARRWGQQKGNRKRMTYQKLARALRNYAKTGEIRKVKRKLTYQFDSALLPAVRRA
In short: as §1

ELK3 = target: T6, ELK3 (Homo sapiens, UniProt P41970 1-407); settings: protein: recombinant; tags: N-terminal GST; dsDNA, one strand shown
T6 sequence: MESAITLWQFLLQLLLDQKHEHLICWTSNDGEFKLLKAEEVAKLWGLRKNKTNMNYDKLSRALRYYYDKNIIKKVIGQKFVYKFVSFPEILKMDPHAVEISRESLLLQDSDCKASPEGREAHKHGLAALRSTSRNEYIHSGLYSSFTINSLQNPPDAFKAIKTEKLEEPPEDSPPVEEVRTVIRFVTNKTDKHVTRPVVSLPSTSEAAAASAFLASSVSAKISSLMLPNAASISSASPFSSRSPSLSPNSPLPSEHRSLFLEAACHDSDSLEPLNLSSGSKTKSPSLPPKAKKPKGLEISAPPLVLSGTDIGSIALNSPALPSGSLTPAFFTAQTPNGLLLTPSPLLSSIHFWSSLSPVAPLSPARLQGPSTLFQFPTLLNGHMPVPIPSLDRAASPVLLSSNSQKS
In short: as §1

FEV = target: T7, FEV (Homo sapiens, UniProt Q99581 1-238); settings: protein: recombinant; tags: N-terminal GST; dsDNA, one strand shown
T7 sequence: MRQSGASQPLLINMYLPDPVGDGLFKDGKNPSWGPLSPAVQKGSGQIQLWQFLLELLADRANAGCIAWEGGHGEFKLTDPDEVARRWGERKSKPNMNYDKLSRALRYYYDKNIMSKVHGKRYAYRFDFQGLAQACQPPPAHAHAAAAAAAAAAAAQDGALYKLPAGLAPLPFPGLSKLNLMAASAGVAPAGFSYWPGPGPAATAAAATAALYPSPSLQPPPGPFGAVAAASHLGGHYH
In short: as §1

ETV5 = ETV5 (Homo sapiens, UniProt P41161 1-510); settings: protein: recombinant; tags: N-terminal GST; dsDNA, one strand shown
ETV5, sequence (P41161 whole entry): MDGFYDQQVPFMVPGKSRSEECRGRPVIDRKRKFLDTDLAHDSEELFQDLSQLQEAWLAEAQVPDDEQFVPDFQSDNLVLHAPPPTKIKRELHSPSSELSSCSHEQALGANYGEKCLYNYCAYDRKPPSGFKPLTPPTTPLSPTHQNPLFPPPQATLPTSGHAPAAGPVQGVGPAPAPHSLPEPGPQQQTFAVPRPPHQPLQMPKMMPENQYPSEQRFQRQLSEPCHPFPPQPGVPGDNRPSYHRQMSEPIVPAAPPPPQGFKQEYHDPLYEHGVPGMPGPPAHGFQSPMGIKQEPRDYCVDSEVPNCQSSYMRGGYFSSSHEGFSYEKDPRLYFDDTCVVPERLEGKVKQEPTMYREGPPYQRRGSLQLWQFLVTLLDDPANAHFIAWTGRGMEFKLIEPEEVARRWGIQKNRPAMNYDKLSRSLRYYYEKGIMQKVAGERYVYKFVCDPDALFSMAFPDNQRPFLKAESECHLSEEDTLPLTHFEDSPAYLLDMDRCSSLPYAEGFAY
In short: as §1

HSF1 = HSF1 (Homo sapiens, UniProt Q00613 1-529); settings: protein: recombinant; tags: N-terminal GST; chain copies: 3; dsDNA, one strand shown
HSF1, sequence (Q00613 whole entry): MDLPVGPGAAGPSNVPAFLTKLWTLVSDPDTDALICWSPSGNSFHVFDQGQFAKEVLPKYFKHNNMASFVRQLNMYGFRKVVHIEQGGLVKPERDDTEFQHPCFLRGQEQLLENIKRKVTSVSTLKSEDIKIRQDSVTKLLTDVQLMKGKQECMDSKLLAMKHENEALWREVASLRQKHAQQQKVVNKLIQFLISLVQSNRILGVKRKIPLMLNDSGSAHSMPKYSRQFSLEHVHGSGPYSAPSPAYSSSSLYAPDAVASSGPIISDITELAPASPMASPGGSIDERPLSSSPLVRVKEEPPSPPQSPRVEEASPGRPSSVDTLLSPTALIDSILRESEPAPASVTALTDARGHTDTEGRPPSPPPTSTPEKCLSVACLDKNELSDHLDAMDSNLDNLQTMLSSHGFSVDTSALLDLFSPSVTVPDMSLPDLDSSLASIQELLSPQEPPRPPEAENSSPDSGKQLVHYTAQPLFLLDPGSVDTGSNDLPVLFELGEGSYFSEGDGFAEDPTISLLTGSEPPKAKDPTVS
In short: as §1

SPIC = target: T8, SPIC (Homo sapiens, UniProt Q8N5J4 1-248); settings: protein: recombinant; tags: N-terminal GST; dsDNA, one strand shown
T8 sequence: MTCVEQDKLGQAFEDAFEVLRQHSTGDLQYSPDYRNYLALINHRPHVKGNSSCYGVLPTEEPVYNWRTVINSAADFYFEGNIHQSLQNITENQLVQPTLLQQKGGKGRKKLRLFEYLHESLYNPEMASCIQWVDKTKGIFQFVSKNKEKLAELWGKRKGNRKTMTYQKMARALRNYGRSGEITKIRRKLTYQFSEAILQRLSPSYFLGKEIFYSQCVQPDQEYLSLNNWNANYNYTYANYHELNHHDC
In short: as §1

ELF4 = ELF4 (Homo sapiens, UniProt Q99607 1-663); settings: protein: recombinant; tags: N-terminal GST; dsDNA, one strand shown
ELF4, sequence (Q99607 whole entry): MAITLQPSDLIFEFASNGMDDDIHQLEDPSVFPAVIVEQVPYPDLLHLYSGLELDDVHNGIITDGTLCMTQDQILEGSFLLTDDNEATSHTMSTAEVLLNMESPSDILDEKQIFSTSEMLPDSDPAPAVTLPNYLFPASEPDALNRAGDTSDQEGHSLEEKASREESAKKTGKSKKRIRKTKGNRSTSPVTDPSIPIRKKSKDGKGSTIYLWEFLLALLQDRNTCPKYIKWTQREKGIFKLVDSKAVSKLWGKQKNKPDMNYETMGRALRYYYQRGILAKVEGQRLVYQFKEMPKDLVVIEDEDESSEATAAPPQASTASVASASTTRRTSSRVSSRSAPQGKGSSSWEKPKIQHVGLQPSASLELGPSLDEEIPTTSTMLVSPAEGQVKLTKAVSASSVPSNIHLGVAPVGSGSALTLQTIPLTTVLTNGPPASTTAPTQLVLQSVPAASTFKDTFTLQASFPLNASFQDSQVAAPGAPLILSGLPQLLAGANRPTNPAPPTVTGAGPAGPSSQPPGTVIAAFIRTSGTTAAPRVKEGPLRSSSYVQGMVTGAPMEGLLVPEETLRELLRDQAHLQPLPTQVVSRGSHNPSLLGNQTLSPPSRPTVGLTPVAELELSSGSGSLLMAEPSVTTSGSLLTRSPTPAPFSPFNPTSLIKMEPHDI
In short: as §1

ELK4 = target: T9, ELK4 (Homo sapiens, UniProt P28324-2 1-405); settings: protein: recombinant; tags: N-terminal GST; dsDNA, one strand shown
T9 sequence: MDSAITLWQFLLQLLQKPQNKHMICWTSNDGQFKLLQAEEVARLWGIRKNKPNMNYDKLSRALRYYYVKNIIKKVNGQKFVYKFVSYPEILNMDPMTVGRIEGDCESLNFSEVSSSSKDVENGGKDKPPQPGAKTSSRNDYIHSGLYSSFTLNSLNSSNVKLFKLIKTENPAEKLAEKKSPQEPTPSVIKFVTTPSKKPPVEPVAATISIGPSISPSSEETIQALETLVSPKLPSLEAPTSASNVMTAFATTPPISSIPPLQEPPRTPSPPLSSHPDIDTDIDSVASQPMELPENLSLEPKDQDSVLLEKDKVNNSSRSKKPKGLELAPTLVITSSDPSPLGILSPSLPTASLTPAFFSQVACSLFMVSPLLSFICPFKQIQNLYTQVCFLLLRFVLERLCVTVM
In short: as §1

ETV2 = target: T10, ETV2 (Homo sapiens, UniProt O00321 1-342); settings: protein: recombinant; tags: N-terminal GST; dsDNA, one strand shown
T10 sequence: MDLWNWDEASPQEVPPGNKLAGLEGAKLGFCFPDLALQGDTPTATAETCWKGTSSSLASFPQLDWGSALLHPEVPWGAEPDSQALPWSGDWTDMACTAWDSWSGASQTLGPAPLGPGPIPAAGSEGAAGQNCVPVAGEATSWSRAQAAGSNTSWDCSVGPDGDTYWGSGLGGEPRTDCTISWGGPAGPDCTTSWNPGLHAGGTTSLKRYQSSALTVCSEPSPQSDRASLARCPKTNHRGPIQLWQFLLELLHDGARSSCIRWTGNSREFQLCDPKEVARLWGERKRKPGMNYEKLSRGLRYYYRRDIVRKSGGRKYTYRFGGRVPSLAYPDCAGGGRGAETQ
In short: as §1

ELF3 = target: T11, ELF3 (Homo sapiens, UniProt P78545 1-371); settings: protein: recombinant; tags: N-terminal GST; dsDNA, one strand shown
T11 sequence: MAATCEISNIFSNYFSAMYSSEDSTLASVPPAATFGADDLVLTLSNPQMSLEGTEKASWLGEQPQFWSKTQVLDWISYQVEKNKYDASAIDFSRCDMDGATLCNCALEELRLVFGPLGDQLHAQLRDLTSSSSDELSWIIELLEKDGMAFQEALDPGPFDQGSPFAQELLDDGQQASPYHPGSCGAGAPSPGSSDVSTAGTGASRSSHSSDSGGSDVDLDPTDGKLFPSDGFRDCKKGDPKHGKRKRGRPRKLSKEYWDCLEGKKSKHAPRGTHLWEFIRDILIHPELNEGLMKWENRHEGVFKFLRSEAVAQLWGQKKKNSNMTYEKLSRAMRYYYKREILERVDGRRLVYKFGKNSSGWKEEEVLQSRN
In short: as §1

CRX = CRX (Homo sapiens, UniProt O43186 1-299); settings: protein: recombinant; tags: N-terminal GST; dsDNA, one strand shown
CRX, sequence (O43186 whole entry): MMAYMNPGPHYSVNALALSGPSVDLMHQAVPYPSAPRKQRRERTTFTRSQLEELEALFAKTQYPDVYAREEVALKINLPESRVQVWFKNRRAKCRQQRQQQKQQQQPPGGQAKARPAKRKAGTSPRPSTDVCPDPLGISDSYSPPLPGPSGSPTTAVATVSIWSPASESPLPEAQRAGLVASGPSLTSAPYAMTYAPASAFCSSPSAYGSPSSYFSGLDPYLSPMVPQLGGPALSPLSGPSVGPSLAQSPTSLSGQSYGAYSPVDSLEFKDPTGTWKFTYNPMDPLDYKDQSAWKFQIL
In short: as §1

ETV1 = ETV1 (Homo sapiens, UniProt P50549 1-477); settings: protein: recombinant; tags: N-terminal GST; dsDNA, one strand shown
ETV1, sequence (P50549 whole entry): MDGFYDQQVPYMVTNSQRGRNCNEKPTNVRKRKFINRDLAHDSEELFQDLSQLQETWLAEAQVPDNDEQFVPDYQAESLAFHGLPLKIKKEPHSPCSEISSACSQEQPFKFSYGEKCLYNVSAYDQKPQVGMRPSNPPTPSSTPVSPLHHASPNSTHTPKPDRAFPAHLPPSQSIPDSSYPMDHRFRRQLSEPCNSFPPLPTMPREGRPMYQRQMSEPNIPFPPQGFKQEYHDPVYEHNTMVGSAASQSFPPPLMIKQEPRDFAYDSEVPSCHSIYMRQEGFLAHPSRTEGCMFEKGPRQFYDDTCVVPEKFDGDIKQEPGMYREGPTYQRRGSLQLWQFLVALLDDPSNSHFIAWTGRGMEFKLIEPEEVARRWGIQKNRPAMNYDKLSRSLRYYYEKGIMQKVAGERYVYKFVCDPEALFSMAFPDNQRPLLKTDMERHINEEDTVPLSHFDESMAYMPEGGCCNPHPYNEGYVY
In short: as §1

## CTCTTT
FLI1
  binding signal: 1.37 fold enrichment (6-mer frequency, TF over GST control)
ELK1
  binding signal: 1.33 fold enrichment (6-mer frequency, TF over GST control)
GABPA
  binding signal: 1.39 fold enrichment (6-mer frequency, TF over GST control)
ERG
  binding signal: 1.43 fold enrichment (6-mer frequency, TF over GST control)
ELF1
  binding signal: 1.53 fold enrichment (6-mer frequency, TF over GST control)
EHF
  binding signal: 1.55 fold enrichment (6-mer frequency, TF over GST control)
SPI1
  binding signal: 2.23 fold enrichment (6-mer frequency, TF over GST control)
SPIB
  binding signal: 1.42 fold enrichment (6-mer frequency, TF over GST control)
ELK3
  binding signal: 1.66 fold enrichment (6-mer frequency, TF over GST control)
FEV
  binding signal: 1.47 fold enrichment (6-mer frequency, TF over GST control)
ETV5
  binding signal: 1.42 fold enrichment (6-mer frequency, TF over GST control)
HSF1
  binding signal: 1.4 fold enrichment (6-mer frequency, TF over GST control)
SPIC
  binding signal: 1.35 fold enrichment (6-mer frequency, TF over GST control)
ELF4
  binding signal: 1.44 fold enrichment (6-mer frequency, TF over GST control)
ELK4
  binding signal: 1.31 fold enrichment (6-mer frequency, TF over GST control)
ETV2
  binding signal: 1.58 fold enrichment (6-mer frequency, TF over GST control)
ELF3
  binding signal: 1.4 fold enrichment (6-mer frequency, TF over GST control)
CRX
  binding signal: 1.53 fold enrichment (6-mer frequency, TF over GST control)
ETV1
  binding signal: 1.44 fold enrichment (6-mer frequency, TF over GST control)

Source: PMC7862700, “An all-to-all approach to the identification of sequence-specific readers for epigenetic DNA modifications on cytosine”
